High-throughput results: PubChem BioAssay, Broad Institute
Only some compounds are listed: those with a hit (about 2.3% of all), similar ones and a draw of the others.
Rtt109 HAT inh: blocks Candida albicans Rtt109/Vps75 acetyltransferase activity. Q5AAJ8. purified Rtt109/Vps75, ThioGlo CoA-SH fluorescence, 4 h. AID 540336. inhibition, % at 34.9 µM. hit rate 0.16% among 330,000;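 active means inhibition of at least 50% in every replicate; inconclusive means best replicate reaches 50% inhibition but some replicates fall short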
ERp5 block: inhibitors of human ERp5; Q15084; ERp5 insulin aggregation, absorbance 650 nm, 90 min; inhibition, % at 9.99 µM; hit rate 0.05% among 350,000;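 active means mean replicate inhibition above about 25%, with every replicate also reaching it, limit read from the data, passing the limit was not always enough; inconclusive means only one of those two criteria met; inactive means neither criterion met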
PDI inh: blocks human protein disulfide isomerase activity; inhibition, % at 10 µM; hit rate 0.052% among 350,000; PDI insulin aggregation turbidity, A650, 90 min;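 active means mean inhibition across replicates of 30% or more, whatever share of single replicates reach that level; inconclusive means mean inhibition below 30% while every single replicate reaches 30%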
Target sequence (P07237 whole entry, looked up): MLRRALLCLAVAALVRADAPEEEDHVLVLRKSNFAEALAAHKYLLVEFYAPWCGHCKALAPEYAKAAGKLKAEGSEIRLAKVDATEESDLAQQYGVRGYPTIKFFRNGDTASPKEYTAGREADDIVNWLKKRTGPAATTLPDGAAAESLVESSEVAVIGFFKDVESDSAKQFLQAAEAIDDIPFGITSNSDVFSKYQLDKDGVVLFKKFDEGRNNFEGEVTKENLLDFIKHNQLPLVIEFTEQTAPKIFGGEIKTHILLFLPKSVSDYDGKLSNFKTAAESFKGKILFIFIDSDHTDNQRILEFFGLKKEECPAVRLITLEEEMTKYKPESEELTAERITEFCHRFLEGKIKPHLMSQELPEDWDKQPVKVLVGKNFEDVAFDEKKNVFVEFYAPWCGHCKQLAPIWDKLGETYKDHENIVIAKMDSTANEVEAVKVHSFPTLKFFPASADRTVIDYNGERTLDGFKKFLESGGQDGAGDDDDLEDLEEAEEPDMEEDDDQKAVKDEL
SIRT5 inh: sirtuin-5 (human) deacylase inhibition; Q9NXA8; Purified SirT5, succinyl-peptide AMC, trypsin-coupled fluorescence; inhibition, % at 15 µM; hit rate 1.1% among 330,000; AID 652115; in the data active means inhibition above about 15%; inconclusive means no clear call, values can overlap the other calls
DENV2 CPE rescue: DENV2-induced cell death inhibition. DENV2-infected cells, cytopathic effect rescue, plate reader. CPE inhibition, % at 9.99 µM. hit rate 1.7% among 350,000; in the data active means CPE inhibition above about 20%, passing the limit was not always enough; inconclusive means no clear call, values can overlap the other calls; tested in BHK-21 cells
A number is an active result; i = inactive; ? = inconclusive; nt = no result shown.

SMILES	Rtt109 HAT inh	ERp5 block	PDI inh	SIRT5 inh	DENV2 CPE rescue
CC(C)Cc1cc(C(=O)N2CCC(N3CCC(C(=O)NC4CC4)CC3)CC2)n[nH]1	i	i	i	17	i
C[C@H](CO)N1C[C@H](C)[C@H](CN(C)C(=O)C2CCCCC2)OCCCC[C@H](C)Oc2ccc(NS(=O)(=O)c3ccc(F)cc3)cc2C1=O	nt	i	nt	i	i
C[C@H]1CN([C@@H](C)CO)C(=O)c2cc(NC(=O)NC3CCCCC3)ccc2O[C@H]1CN(C)Cc1ccccc1	nt	i	nt	i	i
CC(C)c1ccccc1NC(=O)c1cnccn1	i	i	i	19.6	nt
C[C@@H]1CN([C@@H](C)CO)C(=O)c2cc(NC(=O)Cc3ccccc3)ccc2O[C@@H](C)CCCCO[C@H]1CN(C)Cc1ccc(C(F)(F)F)cc1	nt	nt	nt	nt	i
CC(C)NC(=O)N1Cc2cc(C(=O)NC3CCC3)nc(-c3cccc(-c4cccnc4)c3)c2[C@@H]1CCO	nt	i	nt	i	30
CCC(=O)N1C[C@H](C)[C@@H](OC)CN(C)C(=O)c2ccc(NC(=O)c3cnccn3)cc2OC[C@H]1C	nt	i	nt	i	i
C[C@@H]1CCCCO[C@@H](CN(C)C(=O)Nc2cccc3ccccc23)[C@H](C)CN([C@H](C)CO)C(=O)c2cc(NS(=O)(=O)c3cn(C)cn3)ccc2O1	nt	nt	nt	nt	i
Nc1nccnc1C(=O)OCC(=O)c1ccc[nH]1	i	i	i	i	33.1
COc1ccc(S(=O)(=O)N(C)C[C@H]2OCCCC[C@@H](C)Oc3ccc(NS(=O)(=O)c4ccc(Cl)cc4)cc3C(=O)N([C@H](C)CO)C[C@H]2C)cc1	nt	i	nt	23	i
OC(COc1ccc(Cl)cc1Cl)Cn1ccnc1 (stereo not given)	i	i	i	i	42
COc1ccc(Cl)cc1C(=O)Nc1ccc(CN2CCCCC2)cc1	i	i	i	i	i
COc1ccc(CNC(=O)COC(=O)c2ccc(S(=O)(=O)N3CCCCC3)cc2)cc1	52	i	i	nt	?
C[C@@H]1CN([C@@H](C)CO)C(=O)c2cc(NC(=O)c3ccccc3)ccc2O[C@@H](C)CCCCO[C@H]1CN(C)C(=O)c1ccncc1	nt	i	nt	i	i
Cc1[nH]c2ccccc2c1CC(=O)Nc1ccc(N(C)c2cccnc2)c(-c2cccc(Cl)c2)c1	nt	i	nt	nt	43
CCNC(=O)C[C@@H]1CC[C@@H]2[C@H](COc3ccc(NC(=O)Cc4ccccc4)cc3C(=O)N2C)O1	nt	i	nt	i	27
O=C(OCC(=O)N1CCCC1)c1cc(Br)ccc1Cl	i	i	i	18	nt
C[C@H](NC(=O)C[C@H]1CC[C@H]2[C@@H](COC[C@@H](O)CN2C(=O)Nc2ccccc2)O1)c1ccccc1	nt	i	nt	i	i
COc1ccc(NC(=O)O[C@H](c2ccc(OC)c(O)c2)[C@@H](CCO)OC)cc1	nt	i	nt	i	i
O=c1[nH]c2cc(Cl)c(Cl)cc2o1	i	i	i	nt	i
C[C@@H]1CCCCO[C@H](CN(C)C(=O)C2CCCCC2)[C@H](C)CN([C@H](C)CO)C(=O)c2cc(NS(=O)(=O)c3ccc(Cl)cc3)ccc2O1	nt	i	nt	i	38.6
C[C@H](CO)N1C[C@H](C)[C@H](CN(C)Cc2ccccc2)Oc2c(NS(C)(=O)=O)cccc2C1=O	nt	i	nt	i	i
CNC[C@H]1OCCCC[C@@H](C)Oc2ccc(NC(=O)Nc3ccccc3)cc2C(=O)N([C@@H](C)CO)C[C@H]1C	nt	i	nt	i	i
CC(C)N(C[C@@H]1[C@@H](c2ccccc2)[C@@H](CO)N1S(C)(=O)=O)C(=O)CN(C)C	nt	i	nt	i	i
C[C@H]1CN([C@@H](C)CO)S(=O)(=O)c2ccc(C#Cc3ccc(F)cc3)cc2O[C@@H]1CN(C)S(=O)(=O)c1ccc(F)cc1	nt	i	nt	24	i
SMILES	Rtt109 HAT inh	ERp5 block	PDI inh	SIRT5 inh	DENV2 CPE rescue
CCN(CC)CCCNC(CC(=O)Nc1cccc([N+](=O)[O-])c1)C(=O)O (stereo not given)	i	i	i	i	30
N#C[C@@H]1[C@@H](c2ccc(/C=C/c3ccccc3)cc2)[C@@H](CO)N1C(=O)C1CCCC1	nt	i	nt	i	26
CC(C)[C@@H](C(=O)NC1CCN(Cc2ccccc2)CC1)N1C(=O)N2CCc3c([nH]c4ccccc34)[C@@]2(C)C1=O	i	i	nt	nt	38.9
COc1ccc(C(CNS(=O)(=O)c2ccc(NC(C)=O)c(OC)c2)N2CCCCC2)cc1 (stereo not given)	i	i	i	i	i
C[C@@H]1CCCCO[C@H](CN(C)C(=O)NC2CCCCC2)[C@@H](C)CN([C@H](C)CO)C(=O)c2cc(NC(=O)Nc3cccc4ccccc34)ccc2O1	nt	i	nt	i	i
O=C(C[C@H]1C=C[C@H](NC(=O)CCN2CCCCC2)[C@@H](CO)O1)Nc1ccc(-c2ccccc2)cc1	nt	i	nt	i	i
Cc1cccc(N/C=C(\[N+](=O)[O-])S(=O)(=O)c2ccccc2)c1	i	i	i	40	i
CCNC(=O)[C@@H]1[C@@H](CO)[C@@H]2Cn3c(ccc(/C=C/c4ccccc4)c3=O)[C@@H]2N1C(C)=O	nt	i	nt	i	62
CCc1cccc(NC(=O)O[C@H]2[C@H](OC(=O)Nc3ccc4c(c3)OCO4)[C@@H](OC(=O)Nc3ccc4c(c3)OCO4)[C@@H](OC)O[C@@H]2CO)c1	nt	i	nt	i	i
C[C@@H]1CN([C@H](C)CO)S(=O)(=O)c2ccc(C3=CCCCC3)cc2O[C@H]1CN(C)C(=O)c1ccc(F)cc1	nt	i	nt	i	i
Cc1ccc(S(=O)(=O)Nc2ccc3c(c2)C(=O)N([C@@H](C)CO)C[C@@H](C)[C@@H](CN(C)Cc2ccc(Cl)c(Cl)c2)OCCCC[C@@H](C)O3)cc1	nt	i	nt	17	i
N#CCCn1nnc2ccccc21	i	nt	i	nt	nt
C[C@H]1CN([C@@H](C)CO)S(=O)(=O)c2ccc(C3=CCCCC3)cc2O[C@H]1CN(C)C(=O)C1CC1	nt	i	nt	i	i
C[C@@H]1CCCCO[C@H](CN(C)C(=O)Nc2cccc3ccccc23)[C@@H](C)CN([C@H](C)CO)C(=O)c2cc(NC(=O)Nc3ccc(F)cc3)ccc2O1	nt	i	nt	i	i
Cc1nc(S/C(=C/c2ccc(-c3ccc(C(=O)O)cc3)o2)C(=O)O)n[nH]1	i	i	i	37	i
COc1ccc(-c2cc(=O)oc3cc(OC(C)C(=O)NC(Cc4c[nH]c5ccc(O)cc45)C(=O)O)ccc23)cc1 (stereo not given)	i	i	nt	nt	?
Cc1cccc([C@@H]2[C@@H]3C(=O)N(Cc4ccccc4)C(=O)[C@@H]3[C@]3(Cc4ccccc4)C(=O)N(c4ccc(C(F)(F)F)cc4)C(=O)N23)c1	i	i	i	i	102.4
C[C@@H]1CN([C@@H](C)CO)C(=O)c2cc(NS(=O)(=O)c3ccc(F)cc3)ccc2O[C@@H]1CN(C)C	nt	i	nt	i	i
COc1ccc(S(=O)(=O)Nc2ccc3c(c2)C(=O)N([C@@H](C)CO)C[C@@H](C)[C@@H](CN(C)C(=O)NC2CCCCC2)OCCCC[C@H](C)O3)cc1	nt	i	nt	i	i
C[C@H](NC(=O)[C@H]1[C@H](CO)[C@H]2Cn3c(cccc3=O)[C@H]2N1CC1CC1)c1ccccc1	nt	i	nt	i	i
O=C(NCC[C@@H]1CC[C@H](NC(=O)C2CCCC2)[C@@H](CO)O1)c1ccc(F)cc1	nt	i	nt	i	i
